# Experimental data as given in PubChem BioAssay (NCATS).
# Results filed as inconclusive are left out. Entries that show only a call come without a potency. Values without a mark were called inactive. The source made the active and inactive calls. Calls come from the whole dose curve; as a rule, active = well fitted curve in the direction sought with a large enough effect; inconclusive = small, poorly fitted or top-dose-only effect, or another doubt; inactive = no such curve, though single readings can be large; an effect the other way counts as inactive or inconclusive.
# What was measured:
# [1] = target: Rap guanine nucleotide exchange factor 3 (Homo sapiens) (UniProt O95398); experiment: Confirmatory qHTS for antagonist of cAMP-regulated guanine nucleotide exchange factor 3 (EPAC1) (AID 1645880); details: EPAC1 Rap1B-BODIPY-GDP exchange, fluorescence; activity, negative = inhibition: at 115 µM (top of the series); note: nearly all actives have a fitted effect of over 55% in size; note: potency is the fitted concentration of half-maximal effect
# Method in brief: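 Released BODIPY-GDP fluoresces less than Rap1-bound BODIPY-GDP; the signal is followed at 480/540 nm at 5-min intervals over 30 min, after 5 min at room temperature. Reactions contain 100 nM EPAC1, 250 nM RAP1B-BODIPY-GDP and 50 uM GDP; results are normalized to ATA and DMSO.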
# [2] = target: Rap guanine nucleotide exchange factor 3 (Homo sapiens) (UniProt O95398); experiment: Confirmatory qHTS for agonist of cAMP-regulated guanine nucleotide exchange factor 3 (EPAC1) (AID 1645881); note: nearly all actives have a fitted effect of over 75% in size; note: potency is the fitted concentration of half-maximal effect;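 for activation: EPAC1 catalysed release of BODIPY-GDP from Rap1B seen as fluorescence loss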
# [3] = target: Rap guanine nucleotide exchange factor 4 (Homo sapiens) (UniProt Q8WZA2); experiment: Confirmatory qHTS for agonist of cAMP-regulated guanine nucleotide exchange factor 4 (EPAC2) (AID 1645884);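 note: nucleotide exchange releases bodipy-GDP from Rap1 and this lowers its fluorescence; nearly all actives have a fitted effect of over 65% in size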; note: potency is the fitted concentration of half-maximal effect
# [4] = target: Rap guanine nucleotide exchange factor 4 (Homo sapiens) (UniProt Q8WZA2); experiment: Confirmatory qHTS for antagonist of cAMP-regulated guanine nucleotide exchange factor 4 (EPAC2) (AID 1645885); note: nearly all actives have a fitted effect of over 25% in size; note: potency is the fitted concentration of half-maximal effect
# [5] = target: Rap guanine nucleotide exchange factor 3 (Homo sapiens) (UniProt O95398); experiment: Counterscreen qHTS for antagonist of cAMP-regulated guanine nucleotide exchange factor 3 (EPAC1) (AID 1645888)
# Method in brief: (§1)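 Rap1B-BODIPY-GDP 250 nM + GDP 50 uM; cpds 7-pt, final 9.74 nM–152 uM (activator mode) or from 7.32 nM upwards (inhibitor mode); RT; FI 480/540 nm at 5 and 30 min, then ± cAMP, reread.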
# [6] = target: Rap guanine nucleotide exchange factor 3 (Homo sapiens) (UniProt O95398); experiment: Counterscreen qHTS for agonist of cAMP-regulated guanine nucleotide exchange factor 3 (EPAC1) (AID 1645889); note: nearly all actives have a fitted effect of over 40% in size; note: potency is the fitted concentration of half-maximal effect
# Method in brief: as §1
# Sequence of Rap guanine nucleotide exchange factor 4 (Homo sapiens) (Q8WZA2 whole entry, looked up): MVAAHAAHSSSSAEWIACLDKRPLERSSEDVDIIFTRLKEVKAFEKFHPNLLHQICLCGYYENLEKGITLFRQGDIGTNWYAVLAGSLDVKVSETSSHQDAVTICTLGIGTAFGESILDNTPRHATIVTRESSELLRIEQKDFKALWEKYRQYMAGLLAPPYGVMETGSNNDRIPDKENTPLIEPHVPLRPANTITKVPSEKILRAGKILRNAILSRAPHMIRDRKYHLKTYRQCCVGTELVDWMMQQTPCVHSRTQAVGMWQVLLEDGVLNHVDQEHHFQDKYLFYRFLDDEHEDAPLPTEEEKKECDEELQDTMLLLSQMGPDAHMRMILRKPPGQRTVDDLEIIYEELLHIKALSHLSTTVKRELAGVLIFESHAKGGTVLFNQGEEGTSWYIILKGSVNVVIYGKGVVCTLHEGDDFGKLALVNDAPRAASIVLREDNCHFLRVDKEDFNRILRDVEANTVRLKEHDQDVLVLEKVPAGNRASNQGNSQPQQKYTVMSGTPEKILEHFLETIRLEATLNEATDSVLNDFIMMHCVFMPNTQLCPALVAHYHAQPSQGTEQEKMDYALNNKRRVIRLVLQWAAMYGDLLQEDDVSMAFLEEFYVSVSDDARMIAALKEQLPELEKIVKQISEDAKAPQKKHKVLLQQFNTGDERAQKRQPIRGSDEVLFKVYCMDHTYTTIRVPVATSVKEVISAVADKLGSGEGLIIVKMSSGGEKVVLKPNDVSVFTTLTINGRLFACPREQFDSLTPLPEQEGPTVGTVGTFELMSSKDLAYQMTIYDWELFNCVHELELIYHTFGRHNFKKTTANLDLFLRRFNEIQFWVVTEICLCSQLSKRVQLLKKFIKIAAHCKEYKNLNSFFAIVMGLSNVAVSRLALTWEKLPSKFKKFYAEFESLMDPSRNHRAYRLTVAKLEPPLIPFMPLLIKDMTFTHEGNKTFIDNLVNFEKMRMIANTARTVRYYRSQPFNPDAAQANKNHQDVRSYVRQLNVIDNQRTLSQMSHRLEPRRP
# Sequence of Rap guanine nucleotide exchange factor 3 (Homo sapiens) (O95398 whole entry, looked up): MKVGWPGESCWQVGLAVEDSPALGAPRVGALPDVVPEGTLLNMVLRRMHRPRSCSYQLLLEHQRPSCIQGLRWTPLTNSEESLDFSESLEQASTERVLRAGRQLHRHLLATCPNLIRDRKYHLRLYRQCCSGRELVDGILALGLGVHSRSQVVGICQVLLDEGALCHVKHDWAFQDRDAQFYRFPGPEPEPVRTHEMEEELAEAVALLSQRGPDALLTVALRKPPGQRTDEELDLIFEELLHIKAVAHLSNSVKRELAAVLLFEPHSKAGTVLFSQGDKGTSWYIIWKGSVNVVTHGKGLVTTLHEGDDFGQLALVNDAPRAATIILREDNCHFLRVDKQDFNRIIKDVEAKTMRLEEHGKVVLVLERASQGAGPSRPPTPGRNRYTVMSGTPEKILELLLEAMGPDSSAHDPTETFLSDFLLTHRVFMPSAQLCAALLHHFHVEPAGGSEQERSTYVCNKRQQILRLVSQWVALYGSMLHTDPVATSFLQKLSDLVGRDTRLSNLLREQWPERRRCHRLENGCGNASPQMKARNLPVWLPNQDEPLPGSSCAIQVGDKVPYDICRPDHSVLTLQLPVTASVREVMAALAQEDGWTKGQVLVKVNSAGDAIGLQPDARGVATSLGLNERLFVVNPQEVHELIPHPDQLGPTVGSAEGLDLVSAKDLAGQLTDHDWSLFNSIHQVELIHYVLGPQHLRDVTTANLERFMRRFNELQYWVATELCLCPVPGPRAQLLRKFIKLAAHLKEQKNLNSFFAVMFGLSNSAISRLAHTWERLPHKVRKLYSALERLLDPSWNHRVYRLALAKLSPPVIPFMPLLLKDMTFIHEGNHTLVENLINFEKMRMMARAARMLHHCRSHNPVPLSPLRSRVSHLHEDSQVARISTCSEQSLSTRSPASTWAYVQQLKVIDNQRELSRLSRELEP
SMILES,Potency [1],Potency [2],Potency [3],Potency [4],Potency [5],Potency [6],activation [3],"activity change, negative = inhibition [5]",activation [6]
CN(CC(=O)Nc1ccccc1Sc1ccccc1)C1CCCCC1,inactive,inactive,inactive,inactive,inactive,inactive,–,–,–
CCCn1c(=O)n(C)c(=O)c2c(SCC(=O)NCc3ccco3)nc(C3CC3)nc21,inactive,inactive,inactive,inactive,inactive,inactive,–,–,–
CC(=O)Nc1ccc(S(=O)(=O)Nc2nc(-c3ccc(C(C)(C)C)cc3)cs2)cc1,44.7 µM (active),inactive,–,inactive,–,–,"0% [at 17.1 µM, percent relative to cAMP agonist control]",-15.7% [at 30.8 µM],8.98% [at 30.8 µM]
Cc1ccc(C)c(CSc2nnc(C)n3c2cc2sccc23)c1,inactive,inactive,inactive,inactive,inactive,inactive,–,–,–
CC1Cc2nc(SCC(=O)N3CCCc4ccccc43)n(C)c(=O)c2S1 (stereo not drawn),inactive,inactive,–,inactive,–,–,"-4.86% [at 17.1 µM, percent relative to cAMP agonist control]",-11.9% [at 30.8 µM],4.66% [at 30.8 µM]
COc1cc(NC(=O)C2CCCCC2)c(OC)cc1NC(=O)CN1CCCCC1,inactive,inactive,–,inactive,–,–,"4.14% [at 17.1 µM, percent relative to cAMP agonist control]",-6.17% [at 30.8 µM],11.1% [at 30.8 µM]
CCc1nnc(NS(=O)(=O)c2ccc(NCc3cc(Cl)ccc3O)cc2)s1,39.8 µM (active),inactive,–,inactive,–,–,"-0.696% [at 17.1 µM, percent relative to cAMP agonist control]",-8.7% [at 30.8 µM],11.7% [at 30.8 µM]
Cn1c(C(O)c2ccc(Br)cc2)nc(Cl)c1Cl (stereo not drawn),inactive,inactive,–,inactive,–,–,"-7.53% [at 17.1 µM, percent relative to cAMP agonist control]",-0.272% [at 30.8 µM],8.17% [at 30.8 µM]
COc1ccc(Cl)cc1-n1c(=S)sc2c(=O)[nH]c(SCC(=O)NCCC(C)C)nc21,15.1 µM (active),inactive,inactive,inactive,inactive,inactive,–,–,–
Cc1ccc(OCC(=O)OC(C)CN(C)Cc2ccccc2)cc1 (stereo not drawn),inactive,inactive,–,inactive,–,–,"4.43% [at 17.1 µM, percent relative to cAMP agonist control]",8.78% [at 30.8 µM],10.6% [at 30.8 µM]
CC(=O)NNC(=O)c1sc(=S)n2c1[nH]c(=O)c1sccc12,37.9 µM (active),inactive,inactive,inactive,inactive,inactive,–,–,–
C/C(=N\NC(=O)c1cc(O)ccc1O)c1cccc(NC(=O)c2ccc(Cl)cc2)c1,75.7 µM (active),inactive,inactive,inactive,inactive,inactive,–,–,–
CCN1CCN(c2ccc(S(=O)(=O)N3CCCCC3)cc2NC(=O)C(C)Oc2ccc(F)cc2)CC1 (stereo not drawn),inactive,inactive,inactive,inactive,inactive,inactive,–,–,–
O=C1C2CCCN2C(c2ccccc2F)N1c1cccc(Cl)c1 (stereo not drawn),inactive,inactive,–,inactive,–,–,"0.711% [at 17.1 µM, percent relative to cAMP agonist control]",-15.2% [at 30.8 µM],9.98% [at 30.8 µM]
CCOC(=O)C1=C(CC)OC(N)=C(C#N)C1c1ccc(OC)c(OC)c1OC (stereo not drawn),inactive,inactive,–,inactive,–,–,"-0.762% [at 17.1 µM, percent relative to cAMP agonist control]",-16.4% [at 30.8 µM],8.26% [at 30.8 µM]
COc1cc2c(c(OC)c1OC)C(c1ccc3c(c1)OCO3)CC(=O)O2 (stereo not drawn),inactive,inactive,–,inactive,–,–,"4.62% [at 17.1 µM, percent relative to cAMP agonist control]",-9.71% [at 30.8 µM],18.7% [at 30.8 µM]
CCCc1nc2ccc(C(=O)OC)cn2c1Cc1ccccc1,inactive,inactive,inactive,33.8 µM (active),inactive,inactive,–,–,–
C/C(Cc1ccccc1)=N\NC(=O)c1cccnc1,inactive,inactive,–,inactive,–,–,"21.1% [at 17.1 µM, percent relative to cAMP agonist control]",-5.84% [at 30.8 µM],15.7% [at 30.8 µM]
CC(=O)Nc1c(C)nn(-c2ccccc2)c1N1CCC(C(=O)NCc2cccc(F)c2)CC1,inactive,inactive,inactive,inactive,inactive,inactive,–,–,–

SMILES,Potency [1],Potency [2],Potency [3],Potency [4],Potency [5],Potency [6],activation [3],"activity change, negative = inhibition [5]",activation [6]
CSc1ccc(CC2C(=O)Nc3ccccc32)cc1 (stereo not drawn),inactive,inactive,inactive,inactive,inactive,inactive,–,–,–
O=C(c1ccco1)N(CCC(c1ccccc1)c1ccco1)Cc1ccccc1 (stereo not drawn),44.7 µM (active),inactive,–,inactive,–,–,"1.75% [at 17.1 µM, percent relative to cAMP agonist control]",-8.3% [at 30.8 µM],15.8% [at 30.8 µM]
Cc1cccn2cc(CCNC(=O)c3ccco3)nc12,inactive,inactive,–,inactive,–,–,"4.04% [at 17.1 µM, percent relative to cAMP agonist control]",-20.8% [at 30.8 µM],19.7% [at 30.8 µM]
Cc1cccc(NC(=O)c2cc(S(=O)(=O)N(C)c3ccc(F)cc3)ccc2Cl)n1,inactive,inactive,inactive,inactive,inactive,inactive,–,–,–
Cc1csc2nc(CNS(=O)(=O)c3ccc4c(c3)CCCC4)cn12,inactive,inactive,–,inactive,–,–,"-3.4% [at 17.1 µM, percent relative to cAMP agonist control]",-30.8% [at 30.8 µM],-8.72% [at 30.8 µM]
COc1ccc(/C=N/Nc2nnc(C)n2N)cc1OC(C)=O,inactive,inactive,inactive,inactive,inactive,inactive,–,–,–
Cc1ccccc1N=C(c1ccccc1)C1C(=O)c2ccccc2C1=O,inactive,inactive,–,inactive,–,–,"8.41% [at 17.1 µM, percent relative to cAMP agonist control]",-5.51% [at 30.8 µM],13.3% [at 30.8 µM]
CCN(CC)c1ccc2c(c1)OC(N)=C(C#N)C2c1cccnc1 (stereo not drawn),inactive,89.1 µM (active),100 µM (active),75.7 µM (active),inactive,35.5 µM (active),–,–,–
Cc1[nH]n(-c2ncc(-c3ccccc3)s2)c(=O)c1C(c1ccc(Br)cc1)C(C#N)C#N (stereo not drawn),12.6 µM (active),inactive,–,inactive,–,–,"4.64% [at 17.1 µM, percent relative to cAMP agonist control]",-9.33% [at 30.8 µM],8.62% [at 30.8 µM]
COc1ccc(OC)c(NS(=O)(=O)c2cc3c4c(c2)CCN4C(=O)CC3)c1,inactive,inactive,inactive,inactive,inactive,inactive,–,–,–
O=C(NN1C(=O)/C(=C\c2ccc(O)c([N+](=O)[O-])c2)SC1=S)c1ccccc1Cl,50.1 µM (active),inactive,–,inactive,–,–,"-1.95% [at 17.1 µM, percent relative to cAMP agonist control]",-8.56% [at 30.8 µM],0.476% [at 30.8 µM]
O=C(Nc1ccc(-c2nnc(-c3ccco3)o2)cc1)C(c1ccccc1)c1ccccc1,inactive,inactive,inactive,inactive,inactive,inactive,–,–,–
COC(=O)c1ccc(CSc2ccc3nnc(-c4cccc(F)c4)n3n2)o1,inactive,inactive,–,inactive,–,–,"-3.47% [at 17.1 µM, percent relative to cAMP agonist control]",-19.6% [at 30.8 µM],0.6% [at 30.8 µM]
COc1ccc(/C=N\NC(=O)c2cc3c(ccc4ccccc43)o2)cc1O,inactive,inactive,–,inactive,–,–,"5.26% [at 17.1 µM, percent relative to cAMP agonist control]",0.0783% [at 30.8 µM],29.4% [at 30.8 µM]
N#C/C(=C(/O)C(Cl)(Cl)Cl)c1nc2ccccc2[nH]1,inactive,inactive,inactive,inactive,inactive,inactive,–,–,–
CCCCn1nnc(NC(=O)c2ccco2)n1,inactive,inactive,–,inactive,–,–,"6.58% [at 17.1 µM, percent relative to cAMP agonist control]",4.22% [at 30.8 µM],0.136% [at 30.8 µM]
CN(Cc1ccc(Cl)cc1Cl)C(=O)CN1C(=O)NC2(CCCC2)C1=O,inactive,inactive,inactive,inactive,inactive,inactive,–,–,–
COc1cc(/C=C2\SC(=S)N(CC(=O)O)C2=O)ccc1OS(=O)(=O)c1ccc(C)cc1,23.9 µM (active),inactive,inactive,inactive,inactive,inactive,–,–,–
CSCCC(NS(=O)(=O)c1ccc2c(c1)OCCO2)C(=O)N(C)Cc1ccc(F)cc1 (stereo not drawn),inactive,inactive,–,inactive,–,–,"1.67% [at 17.1 µM, percent relative to cAMP agonist control]",-2.77% [at 30.8 µM],5.06% [at 30.8 µM]
